The values below come from the supplement of paper PMC9135407.

The test deals with primary human hepatic stellate cells (donor 1). The experiment in a line: scaled lipid accumulation score (0 = DMSO-like, 1 = nortriptyline-like); higher = stronger HSC inactivation (lipid re-accumulation), active = hit call of the paper. As to conditions: 48 h.
Setting [1] is: library stock concentration: 10 mM.
[2] abbreviates: library stock concentration: 1 mM.
Where [3] appears, read: library stock concentration: 3.33 mM.

Several values for one entry are separate records, joined by “and”; a condition that tells them apart may be missing. Equal entries are not always repeated. Structures can show the parent of a compound that is named as a salt. Hit rate of the full screen: of about 5,800 compounds, about 620 (11%) showed activity. The entries come from a sample that favours actives as a whole. Unmarked numbers belong to inactive results.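 How the source made its calls: active = score above a cut-off or among the top three wells of a plate; in these data no inactive exceeds 0.85.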

For the molecule `COc1cc2c(cc1OC)[C@@]13CCN4CC5=CCO[C@H]6CC(=O)N2[C@H]1[C@H]6[C@H]5C[C@H]43` [Brucine], the “scaled lipid accumulation score” value is no more than 0 (library stock concentration: 5.1 mM) and no more than 0 under setting [1].
As to `O=c1c2ccccc2[se]n1-c1ccccc1` [Ebselen] [listing 1 of 3 here], under setting [2], the “scaled lipid accumulation score” value was no more than 0.
Regarding `O=c1c2ccccc2[se]n1-c1ccccc1` [Ebselen] [listing 2 of 3 here], the “scaled lipid accumulation score” value (library stock concentration: 18.2 mM) was 0.952 (active).
With `O=c1c2ccccc2[se]n1-c1ccccc1`, under setting [1], the “scaled lipid accumulation score” value was 1.07 (active).
Take `O=c1c2ccccc2[se]n1-c1ccccc1` [Ebselen] [listing 3 of 3 here]: the “scaled lipid accumulation score” value is 0.867 (active).
Take `CNC1=Nc2ccc(Cl)cc2C(c2ccccc2)=[N+]([O-])C1`: the “scaled lipid accumulation score” value under setting [1] is 0.036.
In the case of `CCCCC/C=C\C/C=C\C/C=C\C/C=C\CCCCOC(CO)CO` [2-Arachidonyl Glycerol ether], under setting [2], the “scaled lipid accumulation score” value was no more than 0.
The same measure, in the same setting: in the case of `COc1ccc2cc(C(C#N)OC(=O)OCC3OC3c3ccccc3)ccc2c1` (stereo not given) [Epoxy Fluor 7] it was 0.009.
For `Cc1cc2c(C(C)C)c(O)c(O)c(C=O)c2c(O)c1-c1c(C)cc2c(C(C)C)c(O)c(O)c(C=O)c2c1O` [listing 1 of 2 here], the “scaled lipid accumulation score” value under setting [1] is 0.999 (active).
Turning to `Cc1cc2c(C(C)C)c(O)c(O)c(C=O)c2c(O)c1-c1c(C)cc2c(C(C)C)c(O)c(O)c(C=O)c2c1O` [listing 2 of 2 here], the “scaled lipid accumulation score” value is, setting by setting: under setting [3], no more than 0; under setting [1], 0.142.
Turning to `Cc1cc2c(C(C)C)c(O)c(O)c(C=O)c2c(O)c1-c1c(C)cc2c(C(C)C)c(O)c(O)c(C=O)c2c1O` [Gossypol], the “scaled lipid accumulation score” value was no more than 0. Also, the “scaled lipid accumulation score” value under setting [3] was 0.016. The “scaled lipid accumulation score” value under setting [1] is 0.824 and 0.57.
For `CC(N)Cc1ccc(O)cc1` (stereo not given) [Hydroxyamphetamine hydrobromide], under setting [1], the “scaled lipid accumulation score” value was no more than 0.
As to `CC(C)=CCC[C@]1(C)C=Cc2c(O)c3c(c(CC=C(C)C)c2O1)O[C@]12C(=C[C@@H]4C[C@H]1C(C)(C)O[C@@]2(C/C=C(/C)C(=O)O)C4=O)C3=O` [Gambogic acid], under setting [1], the “scaled lipid accumulation score” value is 0.672.
Regarding `CCCCCCC(C)(C)c1cc(OC)c2c(c1)OC(C)(C)[C@@H]1CC=C(C)C[C@@H]21`, the “scaled lipid accumulation score” value under setting [2] is no more than 0.
In the case of `O=C1CSC(c2ccccc2Cl)c2cc(Cl)ccc2N1` (stereo not given), the “scaled lipid accumulation score” value is, setting by setting: under setting [1], no more than -0.006; (library stock concentration: 15.4 mM) 0.158.
For the molecule `CC[C@@]1([C@H]2O[C@H]([C@H]3O[C@@](O)(CO)[C@H](C)C[C@@H]3C)C[C@H]2C)CC[C@H]([C@@]2(C)CC[C@]3(C[C@H](O)[C@@H](C)[C@@H]([C@H](C)[C@H](OC)[C@@H](C)C(=O)O)O3)O2)O1` [Monensin sodium], the “scaled lipid accumulation score” value (library stock concentration: 7.2 mM) was 0.508.
For the molecule `CC[C@@]1([C@@H]2O[C@@H]([C@H]3O[C@@](O)(CO)[C@H](C)C[C@@H]3C)C[C@@H]2C)CC[C@H]([C@]2(C)CC[C@]3(C[C@H](O)[C@@H](C)[C@@H]([C@@H](C)[C@@H](OC)[C@H](C)C(=O)O)O3)O2)O1` [Monensin sodium salt], the “scaled lipid accumulation score” value is 0.541.
For `C=C1[C@H]2C[C@@]3([C@@H]1O)[C@@H](C[C@@H]2O)[C@]12[C@@H]4C[C@H]3[C@H]1N(CC)C[C@]4(C)CC[C@@H]2O` [Napelline], the “scaled lipid accumulation score” value is no more than 0.
Still for that read-out and setting: in the case of `NCCC(O)C(=O)NC1CC(N)C(OC2OC(CN)C(O)[C@H](O)[C@@H]2N)[C@H](OC2O[C@H](CO)[C@@H](O)[C@@H]2O)[C@@H]1O` (stereo not given in full) [Butirosin disulfate salt] it was 0.015.
Consider `COc1ccc(/C=C\c2cc(OC)cc(OC)c2)cc1` [cis-trismethoxy Resveratrol], for which, under setting [2], the “scaled lipid accumulation score” value is 0.097.
As for `N[C@]1(C(=O)O)CC[C@H](C(=O)O)C1`, the “scaled lipid accumulation score” value under setting [1] is 0.035.
Regarding `C[C@H]1O[C@@H](O[C@@H]2C[C@H](O)[C@]3(CO)[C@H]4[C@H](O)C[C@]5(C)[C@H](C6=CC(=O)OC6)CC[C@]5(O)[C@@H]4CC[C@]3(O)C2)[C@@H](O)[C@H](O)[C@H]1O.O.O.O.O.O.O.O.O` [Ouabain], the “scaled lipid accumulation score” value runs as follows: under setting [3], 1.05 (active); under setting [1], 1.06 (active).
Take `C[C@@H]1O[C@@H](O[C@H]2C[C@@H](O)[C@]3(CO)[C@H]4[C@H](O)C[C@]5(C)[C@@H](C6=CC(=O)OC6)CC[C@]5(O)[C@@H]4CC[C@]3(O)C2)[C@H](O)[C@H](O)[C@H]1O.O.O.O.O.O.O.O.O` [Strophantine octahydrate]: the “scaled lipid accumulation score” value is 1.02 (active).
Regarding `CCCCC/C=C\C/C=C\C/C=C\C/C=C\CCCC(=O)Nc1ccc2c(C)cc(=O)oc2c1` [AMC Arachidonoyl Amide], the “scaled lipid accumulation score” value under setting [2] is 0.06.
As for `C/C=C1\C[C@@H](C)[C@](O)(CO)C(=O)OCC2=CCN3CC[C@@H](OC1=O)[C@@H]23` [Retrorsine], the “scaled lipid accumulation score” value was no more than 0.
Take `COc1c(C[C@@H](C)OC(=O)Oc2ccc(O)cc2)c2c3c(C[C@@H](C)OC(=O)c4ccccc4)c(OC)c(=O)c4c(O)cc(OC)c(c5c(OC)cc(O)c(c1=O)c52)c43` [Calphostin C]: the “scaled lipid accumulation score” value (library stock concentration: 600 uM) was 0.094.
With `C=C[C@]12CN(C)[C@@H]3[C@H]4CO[C@H](C[C@H]41)[C@]1(C(=O)Nc4ccccc41)[C@@H]32` [Gelsemine], the “scaled lipid accumulation score” value is no more than 0.
Take `C=CCc1ccccc1OCC(O)CNC1(C)CCC(C(C)(C)NC(=O)CBr)CC1` (stereo not given) [Bromoacetyl alprenolol menthane]: the “scaled lipid accumulation score” value under setting [1] is no more than 0.
Take `CO[C@@H]1C[C@@H](C[C@H]2CC[C@H](C)[C@H]([C@@H](C)C(=O)O)O2)O[C@]2(O[C@](C)([C@H]3CC[C@@](C)([C@@H]4O[C@@H]([C@H]5O[C@@](O)(CO)[C@H](C)C[C@@H]5C)C[C@@H]4C)O3)C[C@H]2C)[C@@H]1C` [Nigericin]: the “scaled lipid accumulation score” value (library stock concentration: 6.9 mM) was 0.535.
`CO[C@H]1CC[C@@H](O[C@H]2C[C@H]([C@]3(C)CC[C@]4(C[C@H](O)[C@@H](C)[C@@H]([C@@H](C)/C=C(\C)C(=O)[C@H](C)C[C@H](C)C(=O)O)O4)O3)O[C@]3(O[C@@H]([C@H]4O[C@@](O)(CO)[C@H](C)C[C@@H]4C)C[C@@H]3C)[C@@H]2C)O[C@@H]1C` [Nanchangmycin]: the “scaled lipid accumulation score” value was 1.27 (active) under setting [3] and 0.663 under setting [1].
As to `NC(Cc1cc(O)c(O)cc1O)C(=O)O` (racemic) [6-Hydroxy-DL-DOPA], under setting [1], the “scaled lipid accumulation score” value is no more than -0.07.
As to `C[C@H]1CC[C@]2(NC1)O[C@H]1C[C@H]3[C@@H]4CC[C@H]5C[C@@H](O[C@@H]6O[C@H](CO)[C@H](O[C@@H]7O[C@H](CO)[C@@H](O)[C@H](O[C@@H]8OC[C@@H](O)[C@H](O)[C@H]8O)[C@H]7O[C@@H]7O[C@H](CO)[C@@H](O)[C@H](O)[C@H]7O)[C@H](O)[C@H]6O)CC[C@]5(C)[C@H]4CC[C@]3(C)[C@H]1[C@@H]2C` [Tomatine], the “scaled lipid accumulation score” value was 0.319.
In the case of `C[C@]12CC[C@H](O)C[C@H]1CC[C@@H]1[C@@H]2C[C@@H](O)[C@]2(C)[C@@H](C3=CC(=O)OC3)CC[C@]12O` [Digoxigenin], the “scaled lipid accumulation score” value was 0.991 (active).
Still for that read-out and setting: in the case of `C[C@]12CC[C@@H](O)C[C@H]1CC[C@@H]1[C@@H]2CC[C@]2(C)C(=O)CC[C@@H]12` [3-alpha-Hydroxy-5-beta-androstan-17-one] it was no more than 0; in that of `C[C@]12CC[C@@H](O)C[C@@H]1CC[C@@H]1[C@@H]2CC[C@]2(C)C(=O)CC[C@@H]12` [Androsterone], 0.083; in that of `CC(=O)O[C@H]1C[C@H](O[C@H]2[C@@H](O)C[C@H](O[C@H]3[C@@H](O)C[C@H](O[C@H]4CC[C@@]5(C)[C@H](CC[C@@H]6[C@@H]5C[C@@H](O)[C@]5(C)[C@@H](C7=CC(=O)OC7)CC[C@]65O)C4)O[C@@H]3C)O[C@@H]2C)O[C@H](C)[C@H]1O[C@@H]1O[C@H](CO)[C@@H](O)[C@H](O)[C@H]1O` [Lanatoside C], 1.08 (active).
`CO[C@H]1[C@H](O)[C@@H](O[C@H]2CC[C@]3(C=O)C4CC[C@]5(C)[C@@H](C6=CC(=O)OC6)CC[C@]5(O)C4CC[C@@H]3C2)O[C@@H](C)[C@@H]1O` (stereo not given in full) [Peruvoside]: the “scaled lipid accumulation score” value under setting [1] is 0.873 (active).
`CC(=O)O[C@H]1C[C@H](O[C@H]2[C@@H](O)C[C@H](O[C@H]3[C@@H](O)C[C@H](O[C@H]4CC[C@@]5(C)[C@H](CC[C@@H]6[C@@H]5C[C@@H](O)[C@]5(C)[C@@H](C7=CC(=O)OC7)CC[C@]65O)C4)O[C@@H]3C)O[C@@H]2C)O[C@H](C)[C@H]1O[C@@H]1O[C@H](CO)[C@@H](O)[C@H](O)[C@H]1O` [Lanatoside c]: the “scaled lipid accumulation score” value is, setting by setting: (library stock concentration: 2 mM) 0.894 (active); under setting [1], 0.892 (active).
As to `C[C@]12CC[C@H](O)C[C@H]1CC[C@@H]1[C@@H]2CC[C@]2(C)[C@@H](C3=CC(=O)OC3)CC[C@]12O` [Digitoxigenin], the “scaled lipid accumulation score” value is 0.936 (active).
With `C[C@@H]1O[C@@H](O[C@H]2CC[C@]3(C=O)[C@H]4CC[C@]5(C)[C@@H](C6=CC(=O)OC6)CC[C@]5(O)[C@@H]4CC[C@]3(O)C2)[C@H](O)[C@H](O)[C@H]1O` [Convallatoxin], the “scaled lipid accumulation score” value under setting [1] was 0.656.
Still for that read-out and setting: the figure for `CC(=O)[C@H]1CC[C@H]2[C@@H]3CC[C@H]4C[C@H](O)CC[C@]4(C)[C@H]3CC[C@]12C` [5alpha-Pregnan-3alpha-ol-20-one] is no more than 0.
Consider `C[C@]12CC[C@H](O)C[C@@H]1CC[C@@H]1[C@@H]2CC[C@]2(C)C(=O)CC[C@@H]12` [Epiandrosterone], for which the “scaled lipid accumulation score” value was 0.082. In addition, under setting [3], the “scaled lipid accumulation score” value is no more than 0. Moreover, the “scaled lipid accumulation score” value under setting [1] was no more than 0.
Take `CCCCCCCC/C=C\CCCCCCCC(=O)OC[C@@H](COP(O)(O)=S)OC`: the “scaled lipid accumulation score” value under setting [2] is 0.084.
For the molecule `NC(=NN=Cc1ccc(-c2cccc([N+](=O)[O-])c2)o1)N[N+](=O)[O-]` [ERK Inhibitor III], under setting [3], the “scaled lipid accumulation score” value is no more than 0.
With `Cn1c2c(c3ccccc31)CCNCC2`, the “scaled lipid accumulation score” value under setting [1] is 0.326.
